A selection: hits, their analogues and other compounds. The true share with any hit is near 2.3%.
ERp5 block: blocks human ERp5 reductase activity on insulin | Q15084 | ERp5 insulin aggregation, absorbance 650 nm, 90 min | inhibition, % at 9.99 µM | hit rate 0.05% among 350,000;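 active means mean replicate inhibition above about 25%, with every replicate also reaching it, limit read from the data, passing the limit was not always enough; inconclusive means only one of those two criteria met; inactive means neither criterion met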
Target sequence (Q15084 whole entry, looked up): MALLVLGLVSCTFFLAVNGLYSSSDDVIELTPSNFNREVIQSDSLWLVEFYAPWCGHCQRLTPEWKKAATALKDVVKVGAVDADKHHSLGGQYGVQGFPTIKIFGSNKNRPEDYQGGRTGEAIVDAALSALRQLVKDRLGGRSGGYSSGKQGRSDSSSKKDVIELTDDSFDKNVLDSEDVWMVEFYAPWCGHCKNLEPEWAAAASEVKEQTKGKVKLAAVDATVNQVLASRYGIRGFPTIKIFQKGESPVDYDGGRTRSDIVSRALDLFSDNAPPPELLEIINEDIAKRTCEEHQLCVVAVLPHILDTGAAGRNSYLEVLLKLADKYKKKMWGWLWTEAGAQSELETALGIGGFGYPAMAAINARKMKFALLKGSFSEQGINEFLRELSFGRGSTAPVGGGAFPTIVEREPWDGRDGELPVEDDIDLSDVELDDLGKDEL
SIRT5 inh: blocks human SIRT5 desuccinylation of peptide; Q9NXA8; Purified SirT5, succinyl-peptide AMC, trypsin-coupled fluorescence; inhibition, % at 15 µM; hit rate 1.1% among 330,000; in the data active means inhibition above about 15%; inconclusive means no clear call, values can overlap the other calls
PDI turbidity: blocks human protein disulfide isomerase activity; hit rate 0.052% among 350,000; P07237; inhibition, % at 10 µM; PDI insulin aggregation turbidity, A650, 90 min; AID 588391;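 active means mean inhibition across replicates of 30% or more, whatever share of single replicates reach that level; inconclusive means mean inhibition below 30% while every single replicate reaches 30%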
DENV2 CPE rescue: DENV2-induced cell death inhibition | DENV2-infected cells, cytopathic effect rescue, plate reader | CPE inhibition, % at 9.99 µM | hit rate 1.7% among 350,000; in the data active means CPE inhibition above about 20%, passing the limit was not always enough; inconclusive means no clear call, values can overlap the other calls; tested in BHK-21 cells;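 further: 0% = median of neutral control wells and 100% = median of positive control wells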
Rtt109 HAT inh: C. albicans Rtt109 histone acetyltransferase inhibition; inhibition, % at 34.9 µM; purified Rtt109/Vps75, ThioGlo CoA-SH fluorescence, 4 h; hit rate 0.16% among 330,000; AID 540336;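 active means inhibition of at least 50% in every replicate; inconclusive means best replicate reaches 50% inhibition but some replicates fall short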
* = called active by the depositor; ? = inconclusive; . = no result shown.

SMILES | ERp5 block | SIRT5 inh | PDI turbidity | DENV2 CPE rescue | Rtt109 HAT inh
COc1ccc(S(=O)(=O)N(C)C[C@@H]2Oc3ccc(NS(C)(=O)=O)cc3CC(=O)N([C@@H](C)CO)C[C@H]2C)cc1 | 15 | 2 | . | 48* | .
CCCCOc1ccc(C(=O)NCC(=O)NCC(c2ccc(OC)cc2)N2CCOCC2)cc1 (stereo not given) | 2 | 0 | -3 | 11 | 4
C[C@H]1CN([C@@H](C)CO)C(=O)c2cccc(NC(=O)C3CCCCC3)c2O[C@H]1CN(C)C(=O)Nc1ccc(C(F)(F)F)cc1 | 1 | 8 | . | 27* | .
CNC(=O)C[C@H]1CC[C@@H]2[C@H](COc3ccc(NC(=O)Nc4c(C)noc4C)cc3C(=O)N2C)O1 | . | . | . | 5 | .
Cc1ccccc1S(=O)(=O)/N=C(/c1ccccc1)N1CCOCC1 | -3 | 16* | -5 | 1 | 5
C[C@@H]1CN([C@@H](C)CO)C(=O)c2cc(NC(=O)CCN3CCOCC3)ccc2O[C@H]1CN(C)Cc1ccccc1 | -2 | 5 | . | -4 | .
COCC(=O)N1[C@H](C(=O)NCc2ccccc2)[C@@H](CO)[C@@H]2Cn3c(cccc3=O)[C@@H]21 | 1 | 3 | . | -2 | .
Cc1ccc(S(=O)(=O)N[C@@H]2CC[C@@H](CCn3cc(C(C)C)nn3)O[C@@H]2CO)cc1 | -1 | 4 | . | -7 | .
CCNC(=O)[C@@H]1[C@@H](CO)[C@@H]2Cn3c(ccc(-c4cccnc4)c3=O)[C@@H]2N1Cc1ccc2c(c1)OCO2 | 3 | 23* | . | -2 | .
CO[C@@H]1CN(C)C(=O)c2cc(NC(=O)CC(F)(F)F)ccc2OC[C@H](C)N(S(=O)(=O)c2cn(C)cn2)C[C@@H]1C | 2 | 16* | . | 14 | .
CO[C@H]1CN(C)C(=O)c2ccc(NS(=O)(=O)c3ccccc3)cc2OC[C@H](C)N(Cc2ccccn2)C[C@@H]1C | 8 | . | . | 36* | .
C[C@@H]1CCCCO[C@H](CN(C)S(=O)(=O)c2ccc(F)cc2)[C@@H](C)CN([C@H](C)CO)C(=O)c2cc(NC(=O)CCCN(C)C)ccc2O1 | 0 | 3 | . | 34* | .
C[C@H](CO)N1C[C@H](C)[C@H](CN(C)Cc2ccncc2)OCCCC[C@H](C)Oc2ccc(NC(=O)Nc3ccc4c(c3)OCO4)cc2C1=O | 0 | -7 | . | -3 | .
CCN1[C@H](C(=O)NCCCN(C)C)[C@@H](CO)[C@@H]2Cn3c(ccc(-c4cccc(F)c4)c3=O)[C@@H]21 | 2 | -1 | . | 80* | .
O=C(Cc1ccccn1)N1CC(=O)N2[C@H](C1)[C@H](c1ccc(C#CCC3CCCC3)cc1)[C@@H]2CO | -6 | 3 | . | 8 | .
Cc1nc(NC(=O)C2CC2)sc1C(=O)NC1CCCCC1 | -6 | -3 | 1 | 1 | -3
COc1ccc(CN(C)C[C@@H]2Oc3c(NC(=O)Nc4c(C)noc4C)cccc3C(=O)N([C@H](C)CO)C[C@@H]2C)cc1 | 1 | -1 | . | 3 | .
c1ccc(-c2cc3ccccc3[nH]2)cc1 | 2 | -3 | 5 | 27* | -9
CO[C@H]1CN(C)C(=O)c2ccc(NC(=O)C3CC3)cc2OC[C@@H](C)N(Cc2ccncc2)C[C@@H]1C | 0 | 15 | . | 5 | .
Clc1ccc(-c2csc(-c3cccnc3)n2)s1 | -6 | -1 | 2 | 51* | -3
COCC(=O)N1C[C@@H](C)[C@@H](OC)CN(C)C(=O)c2cc(NS(C)(=O)=O)ccc2OC[C@H]1C | 2 | -7 | . | -6 | .
COc1ccc(C2C3C=CCC(c4cccc(-c5ccc(C)cc5)c4)C3C(=O)N2Cc2ccccc2)cc1Cl (stereo not given) | -2 | . | -10 | -8 | -4
N#Cc1ccc(-c2ccc3c(c2)[C@@H]2[C@@H](CCN2S(=O)(=O)c2cccc(F)c2)[C@@H](CO)N3)cc1 | -3 | 0 | . | -10 | .
CCOC(=O)/C=C/S(=O)(=O)c1ccc(NC(C)=O)cc1 | . | . | -3 | . | 124*
C[C@H](CO)N1C[C@H](C)[C@H](CN(C)C(=O)Nc2ccc(-c3ccccc3)cc2)OCc2ccccc2-c2c(n(C)c3ccccc23)C1=O | -5 | 2 | . | 88* | .
O=S(=O)(c1ccccc1)[C@@]1(c2ccccc2)C[C@@H]2ON=C(c3cccc(Br)c3)[C@@H]2C1 | 5 | . | -3 | . | 1
